Compound activity deposited in PubChem BioAssay by several laboratories.
The list is not random: actives were taken first. Their share in the collection is about 22%.
CYP2C19 inh – human CYP2C19 inhibition. CYP2C19 Supersomes, luciferin-H EGE luminescence, 30 min. inhibition, % at 5 µM. 96,000 tested, 21% active. AID 778;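 active = CYP2C19 inhibition above a set limit at 5 µM in the primary screen, cut at about 50% in these data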;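 note: plate controls were negative control wells for no effect and 2.5 mM tranylcypromine positive control for full effect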
Target sequence (P33261 whole entry, looked up): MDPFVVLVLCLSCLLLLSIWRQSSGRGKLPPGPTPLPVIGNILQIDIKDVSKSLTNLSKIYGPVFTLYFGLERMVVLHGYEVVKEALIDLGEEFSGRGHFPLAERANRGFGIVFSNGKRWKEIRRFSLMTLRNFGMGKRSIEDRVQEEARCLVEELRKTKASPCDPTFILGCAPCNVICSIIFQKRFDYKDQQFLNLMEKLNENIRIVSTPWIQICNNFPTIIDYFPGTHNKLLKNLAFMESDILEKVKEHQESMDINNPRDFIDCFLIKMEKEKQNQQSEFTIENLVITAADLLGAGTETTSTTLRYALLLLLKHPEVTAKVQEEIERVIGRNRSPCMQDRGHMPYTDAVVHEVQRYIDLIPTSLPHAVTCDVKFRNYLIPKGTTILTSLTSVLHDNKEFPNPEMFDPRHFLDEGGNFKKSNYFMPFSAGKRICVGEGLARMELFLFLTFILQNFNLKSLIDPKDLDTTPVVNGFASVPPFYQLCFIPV
CYP2C9 activ – CYP2C9 (human) activation | P11712 | recombinant CYP2C9, luciferin-H conversion, luminescence; active compounds read high; factor 1 = untreated enzyme, 0 = blocked | activation factor at 5 µM | 96,000 tested, 1.4% active;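 active = activation factor of 2 or more for CYP2C9 at a 5 µM dose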;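 note: 0 = sulfaphenazole-blocked wells and 1 = vehicle-only wells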
Measles CPE – protection of cells from measles virus | Measles virus-infected cells, CPE protection, absorbance | protection (pct of control), % at 4 µM | 140,000 tested, 1.5% active; in the data active = protection mostly above about 24%, no sharp cut-off; inactive = mostly below about 26%
CYP2C19 activ – cytochrome P450 2C19 (human) activation. P33261. recombinant CYP2C19, luciferin-H EGE luminescence; active compounds read high; 0 = fully inhibited enzyme, 1 = untreated enzyme. activation factor at 5 µM. 96,000 tested, under 10 active;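 active = activation factor of at least 2 at 5 µM in the primary screen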;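 note: 0 = wells with 2.5 mM tranylcypromine and 1 = vehicle-only wells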
CYP2C9 inhib – blocks human cytochrome P450 2C9; AID 777; 96,000 tested, 20% active; CYP2C9 Supersomes, luciferin-H conversion, luminescence; inhibition, % at 5 µM;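 active = blocking of liver enzyme CYP2C9 beyond about 50% at 5 µM, limit read from the data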
* hit, by the source's call; / = no result shown.

SMILES | CYP2C19 inh | CYP2C9 activ | Measles CPE | CYP2C19 activ | CYP2C9 inhib
COc1ccc(C(=O)N2CCN(S(=O)(=O)c3cc(Cl)ccc3OC)CC2)cc1 | 67* | 1.2 | 3 | 0.3 | -17
Cc1cc(N2CCN(C)CC2)nc2ccc(NC(=O)CCC(=O)NCc3ccco3)cc12 | -5 | 1.1 | 3 | 1 | -5
CN(C)C(=O)N1CCC(C(=O)NCc2ccccc2Cl)CC1 | 6 | 1.4 | 4 | 0.9 | -38
CC(C)CN(CC(C)C)C(=O)CS(=O)(=O)Cc1ccccc1 | 62* | 0.7 | 20 | 0.4 | 33
Cn1nnnc1SCCOc1ccc(C#N)cc1 | 62* | 1 | 3 | 0.4 | -5
COc1ccc(CCNc2ccc(C)cc2)cc1 | 85* | 0.5 | 20 | 0.2 | 45
Cc1ccc(-c2nc(-c3ccccc3)no2)cc1 | 66* | 0.6 | 12 | 0.3 | 44
CCOc1ccc(C(=O)Nc2ccccc2N2CCOCC2)cc1 | 18 | 1 | 3 | 0.8 | -1
CC(=O)N(Cc1ccc2c(c1)OCO2)C1CC(=O)N(CCc2ccccc2)C1=O (configuration not stated) | 70* | 0.5 | 35 | 0.3 | 53*
CCOC(=O)c1cnc(SCC(=O)Nc2cc(C(F)(F)F)ccc2N2CCOCC2)nc1N | 4 | 1 | 8 | 1 | 5
Cc1cc(Cl)ccc1NC(=S)N1CCN(C(=O)C2CCCO2)CC1 (configuration not stated) | / | / | 8 | / | /
Cc1cc2ccccc2c(=O)n1CC(=O)NCC(=O)N1CCN(c2ccccc2)CC1 | -18 | 2.4* | 9 | 1.2 | -140
O=C1CCc2cc(S(=O)(=O)N3CCCC3C(=O)N3CCN(c4ccccc4)CC3)ccc2N1 (configuration not stated) | -7 | 0.4 | 17 | 1.1 | 59*
C#CCOC(=O)Nc1ccc(=O)n(Cc2c(Cl)cccc2Cl)c1 | 54* | 0.3 | 4 | 0.5 | 69*
C/C(=N\NC(=S)NCCc1ccccc1)c1cccs1 | / | / | 6 | / | /
CCOC(=O)C(C)n1cnc2c(nnn2Cc2ccc(Cl)cc2)c1=O (configuration not stated) | 21 | 2.5* | 1 | 0.8 | -147
Cc1oc(/N=C/c2ccc(Cl)cc2Cl)c(C#N)c1C | 71* | 0.7 | 2 | 0.3 | 27
O=S(=O)(Nc1ccc(S(=O)(=O)Nc2cccc3ccccc23)cc1)c1ccccc1 | 83* | 0.1 | 13 | 0.2 | 90*
CCn1c(C)cc2c(c1=O)C(c1ccccc1Br)C(C#N)=C(N)O2 (configuration not stated) | 31 | 0.7 | 6 | 0.7 | 34
c1ccc2c(c1)[nH]c1c(NCC3CCCO3)ncnc12 (configuration not stated) | 44 | 0.5 | 3 | 0.6 | 54*
O=C(NC(=S)NCC1CCCO1)c1ccc([N+](=O)[O-])cc1 (configuration not stated) | / | / | 8 | / | /
Cc1c(C(=O)Nc2ccc(N3CCOCC3)cc2)oc2ccccc12 | -4 | 1.2 | 23 | 1 | -15
Cn1c(C(=O)OC(C(=O)NC2CCCCC2)c2cccnc2)cc2sccc21 (configuration not stated) | 96* | 0.3 | 6 | 0 | 74*
Cc1ccc2[nH]c(=O)c(C(c3nnnn3C(C)(C)C)N(Cc3ccco3)CC3CCCO3)cc2c1 (configuration not stated) | 9 | 1 | 5 | 0.9 | 4
Cc1cc(C(=O)N/N=C/c2cccc(OC(=O)c3ccco3)c2)n[nH]1 | -4 | 0.8 | 31 | 1 | 16
SMILES | CYP2C19 inh | CYP2C9 activ | Measles CPE | CYP2C19 activ | CYP2C9 inhib
CC12CCC(C(=O)NCc3ccc4c(c3)OCO4)(OC1=O)C2(C)C (configuration not stated) | 56* | 0.8 | 3 | 0.4 | 18
O=C(NCc1ccccc1F)c1cccs1 | 59* | 1 | 2 | 0.4 | 0
COc1ccc(OC)c(NC(=O)C2C3CCC(O3)C2C(=O)O)c1 (configuration not stated) | 2 | 1 | 2 | 1 | 3
Cc1nn(Cc2ccc(Br)cc2)c(C)c1NC(=O)c1nn(C)cc1Cl | 43 | 0.4 | 7 | 0.6 | 61*
CCOC(=O)N1CCN(C(=O)CN(c2cccc(C)c2)S(=O)(=O)c2ccc(C)cc2)CC1 | 72* | 0.3 | 14 | 0.3 | 74*
CCn1c(C)c2c(C)nnc(C)c2c1C | 2 | 1 | 14 | 1 | 4
Cc1ccc(S(=O)(=O)N/N=C/c2ccc(OCC(=O)Nc3ccccc3Cl)cc2)cc1 | 30 | 0.2 | 2 | 0.7 | 84*
CCCc1noc2c1/C(=N\O)CC(CC(C)SCC)C2 (configuration not stated) | 73* | 0 | 4 | 0.3 | 98*
CNC(=S)NNC(=O)COc1cccc(C)c1C | / | / | 19 | / | /
Nc1nc(-c2ccccc2)nc2sc3c(c12)CCCC3 | / | / | 5 | / | /
COc1ccc2c(c1)c1ncn(Cc3ccco3)c(=O)c1n2C | 75* | 0.3 | 8 | 0.3 | 72*
CC(C)(C)SCCNC(=O)Nc1ccccc1 | / | / | 35* | / | /
c1cnc(SCCOc2ccc3c(c2)CCC3)nc1 | 14 | 0.8 | 13 | 0.9 | 23
CN(c1ccccc1)S(=O)(=O)c1cc(C(=O)c2nccn2C)ccc1Cl | 99* | 0.1 | 5 | 0 | 91*
CCCc1cc(C(=O)Nc2nccs2)cs1 | 40 | 0.5 | 11 | 0.6 | 52*
Cc1ccccc1NC(=O)CSc1nc2n(n1)CCCCC2 | / | / | 5 | / | /
CCOC(=O)C(Oc1ccc2c(-c3ccccc3)cc(=O)oc2c1)c1ccccc1 (configuration not stated) | / | / | 21 | / | /
O=C(CN1C(=O)c2ccccc2C1=O)Nc1ccc2c(c1)OCO2 | 5 | 0.7 | 4 | 0.9 | 28
O=S(=O)(NCC1CCCO1)c1ccc2oc3ccc(S(=O)(=O)NCC4CCCO4)cc3c2c1 (configuration not stated) | 2 | 0.5 | 6 | 1 | 52*
N#C/C(=C\c1ccccc1)C(=O)N(c1ccccn1)C1CCCCC1 | / | / | 15 | / | /
CC(/C=N/NC(=O)CSc1nnc(SCc2ccccc2)s1)=C\c1ccco1 | / | / | 1 | / | /
Cc1ccc(-c2c(C#N)c(N)n3c(nc4ccccc43)c2C#N)cc1 | 12 | 0.4 | 8 | 0.9 | 64*
CC(=O)c1ccc(OCCCC(=O)OCc2nnc(-c3ccc(Cl)cc3)o2)cc1 | 36 | 2* | 16 | 0.6 | -101
Cc1nc(Cl)sc1C(=O)Nc1ccc(Cl)cc1 | / | / | 13 | / | /
CCCN1CCN(C(=O)CN2C(=O)CC(C)(C)S(=O)(=O)c3ccccc32)CC1 | 4 | 1 | 20 | 1 | -2
SMILES | CYP2C19 inh | CYP2C9 activ | Measles CPE | CYP2C19 activ | CYP2C9 inhib
O=C(COC(=O)c1cccc(S(=O)(=O)N2CCc3ccccc32)c1)NC1CCS(=O)(=O)C1 (configuration not stated) | 42 | 0.7 | 6 | 0.6 | 31
Cc1ccc(S(=O)(=O)N(C)CCCC(=O)Nc2ccc(C)cc2C)cc1 | / | / | 14 | / | /
CCCCSCCCNC(=O)Nc1cccc(OC)c1 | 80* | 0.3 | 9 | 0.2 | 73*
O=[n+]1c2c(n([O-])c3cc(F)c(F)cc31)CCCC2 | -22 | 1.2 | 5 | 1.2 | -16
CCOC(=O)C(C(C)=O)c1c(Br)c(O)c(O)c2c(C(=O)c3ccc(C)cc3)coc12 (configuration not stated) | 32 | 0 | 1 | 0.7 | 98*
CCN(CC)CCNC(=O)c1cc2c(-c3ccc(Cl)cc3)nn(C)c2s1 | 18 | 0.8 | 6 | 0.8 | 18
CC(=O)c1nc(N2C(=O)CC(Cc3ccc(C)cc3)C2=O)sc1C (configuration not stated) | / | / | 14 | / | /
